Compound activity from PubChem.
Sfp inh: blocks B. subtilis Sfp PPTase activity; Q9F4F7; Biochemical Sfp PPTase activity, qHTS; Potency, µM, usual class: inhibitors; hit rate 3.5% among 310,000;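 further: the enzyme is Sfp with the accession as filed and its product quenches rhodamine fluorescence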
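Buffer: 50 mM Hepes-Na pH 7.6, 10 mM MgCl2, 0.01% Nonidet P-40, 0.01% BSA. Enzyme 15 nM, pre-exposed to compound 15 min; substrates then added and fluorescence change tracked over 30 min.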
BAZ2B block: inhibitors of human BAZ2B bromodomain; AlphaScreen BAZ2B-H3K14Ac peptide displacement; Potency, µM (titrated, usually from 114 µM), hits mostly inhibitors; hit rate 4.4% among 360,000; further: nearly all actives have a fitted effect of over 60% in size
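AlphaScreen luminescence quantifies BAZ2B engagement of H3K14Ac peptide; the protein and biotinylated peptide are both at 50 nM final, buffer PBS pH 7.4 with 0.01% Tween-20, all steps at room temperature.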
HP1b binding inh: blocks HP1-beta chromodomain binding to methylated histone tails; P83916; AlphaScreen HP1-beta / biotin-H3K9me3 peptide binding; Potency, µM (highest dose often 114 µM), most hits filed as inhibitors; hit rate 0.56% among 390,000; further: nearly all actives have a fitted effect of over 70% in size
Target sequence (P83916 whole entry, looked up): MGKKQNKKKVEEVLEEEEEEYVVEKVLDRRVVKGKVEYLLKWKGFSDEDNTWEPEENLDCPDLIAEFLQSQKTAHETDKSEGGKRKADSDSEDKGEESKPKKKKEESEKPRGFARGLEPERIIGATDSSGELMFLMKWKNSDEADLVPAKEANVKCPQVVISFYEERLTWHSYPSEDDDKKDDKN
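HP1-beta protein (50 nM final) preincubated 30 min at room temperature with biotinylated H3(1-18)K9me3 peptide (50 nM) in PBS pH 7.4, 0.01% Tween-20, then compound added for 30 min. AlphaScreen streptavidin donor/nickel chelate acceptor beads (10 ug/mL final), 30 min dark, luminescence read.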
L3MBTL1 block: blocks human L3MBTL1; AlphaScreen L3MBTL1–H3K9me1 peptide binding; hit rate 0.66% among 230,000; Potency, µM (series often up to 57.1 µM), most hits filed as inhibitors; Q9Y468; AID 485360; further: nearly all actives have a fitted effect of over 60% in size
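Read-out is AlphaScreen signal from streptavidin donor and nickel chelate acceptor beads (10 ug/mL final each) bridging L3MBTL1 (50 nM) and biotinylated K9-monomethylated H3(1-15) peptide (75 nM), after 30 min compound exposure at room temperature.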
JMJD2A Tudor inh: blocks the human JMJD2A Tudor domain. O75164. AlphaScreen JMJD2A-Tudor / H3K4me3 peptide binding. Potency, µM (doses to about 114 µM), actives largely listed as inhibitors. hit rate 4.4% among 390,000. AID 504339; further: nearly all actives have a fitted effect of over 50% in size
G9a block: G9a (human) methyltransferase inhibition. Potency, µM (top dose mostly 102 µM), usual class: inhibitors. hit rate 8.8% among 350,000. G9a H3K9 monomethylation, AlphaScreen, 2 h. AID 504332; further: nearly all actives have a fitted effect of over 75% in size
Target sequence (Q96KQ7 913-1193 limits assumed): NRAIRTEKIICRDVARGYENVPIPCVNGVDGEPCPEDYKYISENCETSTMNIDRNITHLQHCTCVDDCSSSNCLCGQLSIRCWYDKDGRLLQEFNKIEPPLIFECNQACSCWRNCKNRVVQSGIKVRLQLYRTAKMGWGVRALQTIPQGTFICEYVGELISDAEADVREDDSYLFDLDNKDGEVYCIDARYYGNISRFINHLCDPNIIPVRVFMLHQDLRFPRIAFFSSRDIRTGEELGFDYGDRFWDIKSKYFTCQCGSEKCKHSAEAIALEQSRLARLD
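Compounds were preincubated with 20 nM G9a for 15 min, after which biotinylated H3K9 peptide (500 nM) and SAM (20 uM) started a 2 h room-temperature reaction. Monomethylated product was quantified by antibody-based AlphaScreen chemiluminescence.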
A number is an active result; n = inactive; u = inconclusive; x = no result given; [ ] = remark or other dose. A selection: hits, their analogues and other compounds. The true share with any hit is near 12%. The call rests on the fitted dose curve; in most records, active means well fitted curve in the direction sought with a large enough effect; inconclusive means small, poorly fitted or top-dose-only effect, or another doubt; inactive means no such curve, though single readings can be large; an effect the other way counts as inactive or inconclusive.

SMILES	Sfp inh	BAZ2B block	HP1b binding inh	L3MBTL1 block	JMJD2A Tudor inh	G9a block
CC1CCN(CCCCOc2cccc(C(C)C)c2)CC1	n	u	n	x	56µM	40µM
COc1cc(OC)nc(NC(C)=O)n1	n	n	n	n	n	x
CC(=O)c1c(C)oc2ccc(N(C(=O)Oc3ccccc3)S(=O)(=O)c3ccc(Cl)cc3)cc12	x	n	n	x	n	n
CCn1c(N)c(C(=O)Nc2ccccc2C(=O)OC)sc1=S	35µM	u	u	n	n[11.4 µM]	u
CCc1ccc(C(=O)c2cn(CC(=O)Nc3ccc(OC)c(OC)c3)c3ccc(C)cc3c2=O)cc1	x	u	n	x	n	n
Cc1onc(-c2ccccc2)c1C(=O)N/N=C/c1ccc(O)c([N+](=O)[O-])c1	n	n	n	x	n	n
CCCCCC(=O)Nc1nc(C)c(-c2csc(Nc3cc(Cl)ccc3C)n2)s1	n	u	n	n	u	u
Nc1[nH]c(=S)[nH]c(=O)c1-c1ccccc1	n	n	n	n	35µM	u
Cc1oc(-c2ccc(Cl)cc2)nc1CSc1nnc(C)n2c1cc1sccc12	x	n	n	x	n	n
O=C(COc1ccc(-c2ccccc2)cc1)N1CCCC1	n	u	n	n	n	35.5µM
CCCCNC(=S)Nc1ccc(OC)nc1	n	n	n	n	n	56µM
Cc1nc(SC2C=CS(=O)(=O)C2)n[nH]1 (configuration not stated)	n	u	n	x	56µM	50µM
COc1ccc(OC)c(C(=O)NC(CC(N)=O)c2ccc(N3CCCCCC3)c([N+](=O)[O-])c2)c1 (configuration not stated)	n	50.1µM	n	n	u	u
CCc1nnc(NS(=O)(=O)c2ccc(N/C=C\C(=O)c3cccc(OC)c3)cc2)s1	n	n	n	n	n	50µM
O=C(CCN1C(=O)S/C(=C/c2ccc(F)cc2)C1=O)Nc1ccc(O)c(C(=O)O)c1	n	n	n	x	n	45µM
C/C=C/c1ccc(OCCOc2cc(C=O)ccc2OC)c(OC)c1	n	n	n	n	n	n
CCOC(=O)C1CCCN(CC(=O)c2ccc(F)cc2)C1 (configuration not stated)	50.1µM	20µM	u	x	3.55µM	u
CCOC(=O)c1c(C)[nH]c(N=Nc2ccccc2Cl)c1C	u	8.9µM	u	x	16µM	n
CCN1CCN(Cc2ccc(NC(=O)c3ccc(C)c(NC(=O)N4CCNC4=O)c3)cc2C(F)(F)F)CC1	n	n	n	n	n	u
CCOc1ccccc1C(=O)Nc1c(C(=O)Nc2ccc(F)cc2)oc2ccccc12	x	n	n	x	n	n
CC(=O)Nc1ccn(C2OC(C(COC(C)=O)NC(=O)C3CCCN3C(=O)OC(C)(C)C)C(OC(C)=O)C2OC(C)=O)c(=O)n1 (configuration not stated)	n	x	n	x	n	x
CC(=O)Nc1sc2c(c1C(c1ccc(F)cc1)N1CCOCC1)CCCC2 (configuration not stated)	n	50µM	n	x	u	u
Cc1nonc1C(=O)N1CCCC(Nc2ccc(C(C)C)cc2)C1 (configuration not stated)	n	u	n	x	n	35µM
COc1ccccc1Oc1ccc(S(=O)(=O)N2CCN(C)CC2)cc1	n	x	n	n	n	n
Cc1csc(Sc2ccc(C(=O)OCC(=O)Nc3ccc(F)cc3[N+](=O)[O-])cc2[N+](=O)[O-])n1	n	n	n	n	u	35µM
SMILES	Sfp inh	BAZ2B block	HP1b binding inh	L3MBTL1 block	JMJD2A Tudor inh	G9a block
CN(C)c1ccc(Sc2nnc(NC(=O)Nc3ccc(Cl)cc3Cl)s2)cc1	n	n	n	n	n	28.2µM
CCOc1ccccc1NC(=O)CN1C(=O)COc2ccc(S(=O)(=O)N3CCCCC3)cc21	x	n	n	x	n	n
CCCCn1c(N)c(N(CCC(C)C)C(=O)CSc2nc3ccccc3n2C)c(=O)[nH]c1=O	x	x	n	x	79.4µM	x
CCc1ccc(N/C(SC)=C(/C#N)C(N)=O)cc1	n	n	n	u	n	n[0.501 µM]
NC(=O)c1sc2nc3c(cc2c1N)CCCCCC3	31.6µM	n	n	n	n	50.1µM
O=C(Nc1cccc(Cl)c1)c1ccc2c(c1)CCN2S(=O)(=O)c1ccccc1	x	n	n	x	n	n
COc1cccc(NC(=O)C(=O)NCCc2csc(-c3ccc(C)cc3)n2)c1	x	n	n	x	n	n
CS(=O)(=O)c1ccc2nc(NC(=O)CCNC(=O)c3ccc([N+](=O)[O-])cc3)sc2c1	x	n	n	n	n	39.8µM
O=C(c1ccc2[nH]c3c(c2c1)CCCC3)N1CCN(c2ccc(F)cc2)CC1	n	39.8µM	u	u	31.6µM	u
Cc1[nH]c2ccccc2c1C(c1ccccn1)N1CCC(C)CC1 (configuration not stated)	n	n	n	n	n	u
Cc1cccc2nc(-c3ccccn3)c(Nc3ccc(F)cc3)n12	x	15.8µM	n	x	44.7µM	n
COc1cccc(C(=O)Nc2ccc(C(=O)OCc3cc(=O)n4nc(C5CC5)sc4n3)cc2)c1	x	n	n	x	n	n[12.7 µM]
COc1cccc(C(=O)NNC(=O)c2cccnc2)c1	n	n	n	x	n	n[12.7 µM]
COc1cccc(/C=N/N2CCN(c3ccc(Cl)cc3)CC2)c1OC	n	u	n	x	u	n
O=C(COc1ccc([N+](=O)[O-])cc1)Nc1nc(-c2ccccn2)cs1	x	56µM	n	u	28µM	35µM
Cc1ccc(NC(=O)c2cnc(SCC(=O)N3CCCc4ccccc43)n(C)c2=O)cc1	x	n	n	x	n	n
COC(=O)c1ccc(Cl)c(NC(=O)C2CCN(S(=O)(=O)Cc3ccccc3)CC2)c1	x	n	n	x	n	n
O=C(C[n+]1ccccc1)c1ccc(NC(=O)c2ccccc2)cc1	n	n	n	n	u	16µM
